Measurements published in paper PMC4552634, “A New Set of Chemical Starting Points with Plasmodium falciparum Transmission-Blocking Potential for Antimalarial Drug Discovery” (PLoS ONE, 2015).
Hit rate of the full screen: of about 13,000 compounds, about 3,200 (25%) showed an effect of 50% or more. This is one part of the list.

System: P. falciparum stage V gametocytes
Set-up: BacTiter-Glo ATP luminescence viability of purified stage V gametocytes in 384-well plates, per cent inhibition versus DMSO
Conditions: 48 h, 5 µM; inhibitor

SMILES | % Inhibition [%]
C=CCOc1ccccc1CNCC(O)c1cc(Br)cs1 (stereo not drawn) [TCMDC-140498] | -6.926
Cc1cc(N[C@@H](Cc2ccccc2)C(=O)NCCc2ccccc2)nc(NCc2ccccc2C)n1 [TCMDC-134907] | -0.7865
COc1ccc2ncc(F)c([C@H](O)CN3CCC(NCc4ccc5c(c4)NC(=O)CO5)CC3)c2c1 [TCMDC-135829] | -7.754
COc1ccccc1CCN1CCC(CN(C)Cc2ccc(O)c(Cl)c2)CC1 [TCMDC-124611] | 14.29
CC1Cc2ccccc2N1CC(=O)Nc1cc(C(F)(F)F)ccc1-n1cncn1 (stereo not drawn) [TCMDC-124870] | -73.33
COc1cccc(Nc2nc(C)cc(NC3CCCC3)n2)c1 [TCMDC-133464] | 31.06
Cc1cc(CNCC(CCNc2cc(=O)c3ccccc3[nH]2)NCc2cc(Br)cc(Br)c2)oc1C (stereo not drawn) [TCMDC-140347] | 61.99
COc1ccc(N2CCN(CCCCNC(=O)c3ccc(NC(=O)c4ccc(Cl)cc4)cc3)CC2)c(C)c1 [TCMDC-138431] | -16.53
COc1cccc(OC(C)(C)c2nc(N[C@@H](C)c3ccccc3)c3cn[nH]c3n2)c1 [TCMDC-136619] | 13.05
O=C(Nc1cccc(-c2cc3ccccc3[nH]2)c1)C1CCN(Cc2ccccc2O)CC1 [TCMDC-124628] | -2.419
N#CC(c1ccc(Cl)cc1)c1ccc2c(C(F)(F)F)cc(C(F)(F)F)nc2n1 (stereo not drawn) [TCMDC-124176] | 9.763
COc1ccc(Br)cc1/C=C/C(=O)Nc1ccc(C2CCN(C)CC2)cc1 [TCMDC-133711] | 12.54
CCN1CCC(N(Cc2ccc(-c3ccc(C(F)(F)F)cc3)cc2)C(=O)Cn2c(CCc3cccc(F)c3F)cc(=O)c3cn(C)nc32)CC1 [TCMDC-141156] | 59.01
O=S(=O)(c1ccc2ccccc2c1)N1CCCN(Cc2ccc(OCCCN3CCCCC3)cc2)CC1 [TCMDC-141721] | 52.58
Cc1cccc2[nH]c(-c3cccc(-c4cccc(CN5CCN(c6ccncc6)CC5)c4)c3)nc12 [TCMDC-132910] | 41.94
O=C(Nc1ccc(C(F)(F)F)cc1)c1ccc(S(=O)(=O)NC2CCN(CC3CCCCC3)C2)cc1 (stereo not drawn) [TCMDC-133674] | -14.42
Cc1cc(N2CCCC2)nc(Nc2ccc(NC(=O)c3ccc(Br)o3)cc2)n1 [TCMDC-124708] | -0.4475
COc1ccc(-c2cc3ncnc(N4CCN(CCN5CCCC5)CC4)c3s2)cc1 [TCMDC-125055] | -2.838
CN1CCN(CCCN(Cc2ccc(-c3ccc(CNCCc4ccccc4)cc3)cc2)C(=O)c2cccs2)CC1 [TCMDC-140752] | 86.87
COc1ccc(Cn2c(Nc3cccc(C(F)(F)F)c3)nc3ccc(C(=O)NCCN4CCCC4)cc32)cc1Cl [TCMDC-138531] | -30.77
COc1ccc2c(c1)Nc1ccc(Cl)cc1C2N (stereo not drawn) [TCMDC-141985] | 106.2
CCOC(=O)N1NC(=O)N(c2ccccc2)C1(c1ccccc1)c1ccccc1 [TCMDC-142002] | -11.41

SMILES | % Inhibition [%]
CCc1ccccc1OCCCON1C(N)=NC(N)=NC1(C)C [TCMDC-131305] | 3.059
CCC1(C)N=C(N)N=C(N)N1c1ccc(Cl)cc1 (stereo not drawn) [TCMDC-132039] | 4.957
Cc1cccc(CNc2nc(C)cc(N[C@@H](CC(C)C)C(=O)NCCOc3ccccc3)n2)c1 [TCMDC-134892] | -42.27
COc1cccc(CNC(=O)c2cnc(N3CCN(c4ccncc4)CC3)c(Cl)c2)c1 [TCMDC-134628] | 35.94
Cc1ccc(NC(=O)NC2CCN(c3ccnc4cc(Cl)ccc34)C2)cc1 (stereo not drawn) [TCMDC-133651] | 27.92
Cc1cc(N[C@@H](CC(C)C)C(=O)NCc2cccs2)nc(NCCc2ccccc2)n1 [TCMDC-134779] | 68.3
Cc1ccc(C2CCN(CCCCNC(=O)c3ccc(NC(=O)c4ccc(Cl)cc4)cc3)CC2)c(OCC(F)(F)F)c1 [TCMDC-138572] | -14.71
COc1ccc2nccc([C@@H](O)CN3CCC(NC(=O)c4ccc(Cl)c(OC)c4)CC3)c2c1 [TCMDC-141113] | -17.86
FC(F)(F)c1ccc(-c2cncc(-c3ccc(C(F)(F)F)cc3)n2)cc1 [TCMDC-138711] | -27.18
COc1ccc(-n2c(=O)c3c(n4c(SC(C)C)nnc24)-c2ccccc2CC32CCCCC2)cc1 [TCMDC-125706] | 19.59
N#Cc1cccc(Nc2nccc(NCC(O)c3ccccc3C(F)(F)F)n2)c1 (stereo not drawn) [TCMDC-136576] | -28.54
CO/C(=C\C=C\c1cc2cc(Cl)c(Cl)cc2[nH]1)C(=O)NCCCN1CCN(Cc2ccccc2)CC1 [TCMDC-139257] | -24.43
CN(C)CCNCc1nc(-c2ccc3c(Nc4ccc(Oc5ccccc5)cc4)ccnc3c2)cs1 [TCMDC-138410] | 95.14
CC(CC(=O)NCC1(c2ccc(F)cc2Cl)CCOCC1)C(=O)c1ccc(Cl)cc1 (stereo not drawn) [TCMDC-134256] | 68.04
O=C(NC1CCCCC1)N(CCCn1ccnc1)Cc1csc(-c2ccc(CNCc3ccccc3)cc2)n1 [TCMDC-141645] | 7.097
Nc1nccc2ccc(Oc3ccncc3)cc12 [TCMDC-136517] | 51.03
O=c1cc(NCCCN(Cc2cc3c(Cl)cc(Cl)cc3[nH]2)Cc2cc3c(Cl)cc(Cl)cc3[nH]2)[nH]c2ccccc12 [TCMDC-139849] | 1.838
CC(C)(C)c1nn(-c2ccc(Cl)cc2)c2[nH]c(=O)c(CNCc3cccs3)cc12 [TCMDC-123908] | 55.18
Cc1cc(OCCCn2ccnc2)ccc1-c1csc(NC(N)=NCc2ccccc2)n1 [TCMDC-138931] | 31.69
O=C(Nc1ccc(-c2nc3ccccc3[nH]2)cc1)c1cncc(Br)c1 [TCMDC-123692] | 2.548
O=C(NCCCCN1CCN(c2cccc3c2OCCO3)CC1)c1ccc(NC(=O)c2cc(Cl)cc(Cl)c2)cc1 [TCMDC-138222] | -31.39
O=S(=O)(NCCN1CCCC1)c1ccc(-c2ccc(CNC3Cc4ccccc4C3)cc2)s1 [TCMDC-132234] | 69.5

SMILES | % Inhibition [%]
c1cc(CN2CCN(CCN3CCOCC3)CC2)cc(-c2ccc(-c3nc4ccccc4[nH]3)cc2)c1 [TCMDC-133939] | -22.81
COc1ccc2nccc([C@@H](O)CN3CCC(NC(=O)c4ccc5nc(-n6cccc6)sc5c4)CC3)c2c1 [TCMDC-141027] | -24.62
CCOC(=O)C(=O)N1c2ccc(OCC)cc2-c2c(ssc2=S)C1(C)C [TCMDC-124090] | -28.77
Cc1ccc(O)cc1Nc1c(C(N)=O)cnc2ccc(-c3cncs3)cc12 [TCMDC-138565] | 46.98
COc1ccc(NC(=O)NC2CCN(CCCOc3ccnc4cc(Cl)ccc34)C2)cc1OC (stereo not drawn) [TCMDC-136148] | -28.4
COc1ccc2nc(C)cc(NN=Cc3ccccc3F)c2c1 [TCMDC-142083] | 38.04
CCCNC[C@@H](O)[C@H](Cc1ccccc1)NC(=O)c1cc(NCC)cc(N2CCCC2=O)c1 [TCMDC-138890] | 18.6
CN1CCN(c2ccnc3ccc(NC(=O)Nc4cccc(C#N)c4)cc23)CC1 [TCMDC-139323] | 13.5
CCN(CC)CCCN(C(=O)c1cc2c(C)nn(-c3ccccc3)c2s1)c1nc(-c2ccc(OC)cc2)cs1 [TCMDC-125429] | 17.92
O=C(NCc1cccc(F)c1)Nc1cccc(-c2ccc(-c3nc4ccc(C(F)(F)F)cc4[nH]3)cc2)c1 [TCMDC-133288] | -40.45
Cc1ccc2c(=O)cc(CCc3cccc(F)c3F)n(CC(=O)N(Cc3ccc(-c4ccc(C(F)(F)F)cc4)cc3)C3CCN(C(C)C)CC3)c2n1 [TCMDC-141318] | 122.6
Cc1nc(Nc2ccc(C)c(Cl)c2)c2c(C)noc2n1 [TCMDC-125162] | 15.95
Oc1cc(Nc2ccnc3ccc(I)cc23)c(F)cc1Cl [TCMDC-138500] | -12.42
COC(=O)c1sc(-c2ccc(Cl)cc2)cc1N(CCCN1CCC(N2CCCCC2)CC1)S(=O)(=O)c1ccc(C)cc1 [TCMDC-135561] | 98.34
O=C(Nc1cccc(-c2nn3ccccc3c2-c2ccnc(Nc3ccc(-c4cc[nH]n4)cc3)n2)c1)c1c(F)cccc1F [TCMDC-135915] | -3.577
O=C(C=Cc1ccc(Cl)c(Cl)c1)NCCCCCN1CCC(CCCNS(=O)(=O)c2ccc(Br)cc2)CC1 [TCMDC-139590] | 106.1
CCOc1cc(C)ccc1C1CCN(CCCCNC(=O)c2cccc(-c3ccc(C(F)(F)F)cc3)c2)CC1 [TCMDC-138534] | 29.59
O=C(NCCCCNCC(Cc1cccc(O)c1)c1ccccc1)c1ccc(NC(=O)c2ccc(Cl)cc2)cc1 (stereo not drawn) [TCMDC-138563] | -50.17
CC(=NNC(=S)NCc1ccco1)c1ccccn1 [TCMDC-137906] | 99.6
Cc1cc(C(=O)NC2CCN(CC3(c4ccc(Cl)cc4)CCC3)CC2)on1 [TCMDC-124833] | 85.33
Cc1nnsc1C(=O)Nc1cccc(-c2cccc(-c3nc4ccccc4[nH]3)c2)c1 [TCMDC-137078] | 82.4
O=C(N[C@@H](Cc1ccccc1)C(=O)NC1CCCCCC1)c1ccc(O)c(-c2cccc(C(F)(F)F)c2)c1 [TCMDC-140813] | 18.86
